DSG3 Ab inh: inhibitors of pemphigus antibody binding to DSG3, primary screen, biochemical, bead-based, flow cytometry, scFv-GFP | Desmoglein-3 (Homo sapiens), P32926 | DSG3-coupled beads, scFv-anti-DSG3-GFP binding; active compounds read low | binding (percent of control), % at 10 µM | 310,000 tested, 0.48% active | AID 588358, 2011;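 active = binding more than 3 SD below its plate's average and above zero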;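 note: hits lower antibody fragment binding to DSG3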
Target sequence (P32926 whole entry, looked up, the tested form may be a part): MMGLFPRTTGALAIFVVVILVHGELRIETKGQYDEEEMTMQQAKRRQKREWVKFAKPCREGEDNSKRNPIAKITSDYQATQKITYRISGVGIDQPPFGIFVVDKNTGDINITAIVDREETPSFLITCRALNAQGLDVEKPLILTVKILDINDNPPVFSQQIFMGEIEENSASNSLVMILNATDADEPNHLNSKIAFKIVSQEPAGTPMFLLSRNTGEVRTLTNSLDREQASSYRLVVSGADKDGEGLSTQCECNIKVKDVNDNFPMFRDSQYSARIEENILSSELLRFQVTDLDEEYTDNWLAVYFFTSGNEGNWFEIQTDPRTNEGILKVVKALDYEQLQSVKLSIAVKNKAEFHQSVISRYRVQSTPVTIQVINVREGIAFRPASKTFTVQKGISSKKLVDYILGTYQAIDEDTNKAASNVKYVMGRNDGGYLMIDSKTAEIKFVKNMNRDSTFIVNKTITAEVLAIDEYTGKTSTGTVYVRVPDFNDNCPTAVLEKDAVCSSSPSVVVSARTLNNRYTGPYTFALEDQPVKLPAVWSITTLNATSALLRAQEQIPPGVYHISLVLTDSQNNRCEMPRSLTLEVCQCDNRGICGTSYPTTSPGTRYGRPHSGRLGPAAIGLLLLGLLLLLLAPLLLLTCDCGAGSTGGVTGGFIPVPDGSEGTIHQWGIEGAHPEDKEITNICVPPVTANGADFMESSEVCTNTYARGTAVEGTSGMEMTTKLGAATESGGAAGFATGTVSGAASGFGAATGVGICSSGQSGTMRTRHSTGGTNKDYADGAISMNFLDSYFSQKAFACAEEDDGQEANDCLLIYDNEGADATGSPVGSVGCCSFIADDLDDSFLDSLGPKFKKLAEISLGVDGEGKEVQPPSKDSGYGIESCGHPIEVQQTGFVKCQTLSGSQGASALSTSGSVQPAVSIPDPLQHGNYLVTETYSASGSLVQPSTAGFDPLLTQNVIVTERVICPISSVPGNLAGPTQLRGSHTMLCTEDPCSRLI
GRK2 inh: compounds blocking aptamer binding on GRK2 – biochemical, human GRK2, bead flow cytometry, HTS, primary screen; inhibition of aptamer binding, % at 10 µM; 330,000 tested, 0.59% active; FAM-aptamer displacement from GRK2; Beta-adrenergic receptor kinase 1 (Homo sapiens), P25098;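 active = inhibition of aptamer binding above 40%, roughly 3 SD of noise, on plates passing a quality check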;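 note: median bead fluorescence of bound FAM aptamer so fluorescent compounds give negative values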
HDAC3 inhib: HDAC3 deacetylase inhibitors, primary screen, biochemical, fluorescence, cell-free homogeneous; inhibition, % at 8.3 µM; Histone deacetylase 3 (Homo sapiens), O15379; 320,000 tested, 0.15% active; recombinant HDAC3, fluorogenic peptide/trypsin coupled; in the data active = inhibition above about 26%, passing the limit was not always enough
VLA-4 inh: inhibition in human VLA-4 binding assay, primary screen, VLA-4 allosteric modulator project, MLPCN library, flow cytometry, VLA-4 expressing cells. inhibition, % (about 7 µM as worked out from the volumes in the protocol). Integrin alpha-4 (Homo sapiens), P13612. 330,000 tested, 0.2% active. ligand binding flow cytometry. AID 2557, 2010
PKD1 inh: inhibitors of human PKD1 kinase, biochemical, fluorescence polarization | Serine/threonine-protein kinase D1 (Homo sapiens), Q15139 | PKD1 kinase fluorescence polarization assay | inhibition, % (test concentration not listed) | 200,000 tested, 0.056% active
LANA-H2A inh: blockers of LANA interaction with H2A/H2B – biochemical, FP readout, HTS, primary screen. 320,000 tested, 0.6% active. Protein LANA1 (Human herpesvirus 8 type P (isolate GK18)), Q9QR71. inhibition, % (concentration not given with the values). cell-free LANA-H2A/H2B peptide, fluorescence polarization; in the data active = inhibition mostly above about 10%, no sharp cut-off; inactive = mostly below about 6.7%
Numbers stand for hits; ! = a repeat was not active. Sampled rows, rich in hits. Any-hit rate of the full collection: about 1.8%. Cut-off read from the data, not from the text of the source, unless noted: active = inhibition above about 50%; inactive = the rest.

Screening Cc1ccc(S(=O)(=O)Nc2ccc(N3CCOCC3)cc2)cc1C returned DSG3 Ab inh inactive, GRK2 inh inactive, HDAC3 inhib inactive, VLA-4 inh inactive and LANA-H2A inh inactive.
For CCC(=O)N1CCc2cc(S(=O)(=O)N(C)c3ccc(Br)cc3)ccc21 the results were DSG3 Ab inh 73.
Screening Cc1ccc(C)c(-n2sc3ccc(F)cc3c2=O)c1 returned DSG3 Ab inh 55, GRK2 inh inactive, HDAC3 inhib inconclusive, VLA-4 inh inactive and LANA-H2A inh inactive.
`CC1CCN(C(=O)CCCC(=O)N2CCC(C)CC2)CC1` gave DSG3 Ab inh inactive, GRK2 inh inactive, HDAC3 inhib inactive, VLA-4 inh inactive and LANA-H2A inh inactive.
Screening CCC(=O)N1CCc2cc(S(=O)(=O)N(C)c3ccc(OC)cc3OC)ccc21 returned DSG3 Ab inh inactive, GRK2 inh inactive, HDAC3 inhib inactive, VLA-4 inh inactive and LANA-H2A inh inactive.
`O=C(COC(=O)c1cc[n+]([O-])cc1)Nc1ccc(Cl)cc1Cl` gave GRK2 inh inactive, HDAC3 inhib inactive, VLA-4 inh inactive and LANA-H2A inh inactive.
CCCn1c(SC(C)C(=O)NC2CCCC(C)C2C)n[nH]c1=O (centres undefined) was read as DSG3 Ab inh 79.
CCCCN(C(=O)CSc1nnc(-c2ccccc2OC)n1C)c1c(N)n(Cc2ccccc2)c(=O)[nH]c1=O was read as DSG3 Ab inh inactive, GRK2 inh inactive, HDAC3 inhib inactive, VLA-4 inh inactive, PKD1 inh inactive and LANA-H2A inh active.
`C[C@H]1O[C@H]1P(=O)(O)O` gave DSG3 Ab inh inactive, GRK2 inh inactive, VLA-4 inh inactive, PKD1 inh inactive and LANA-H2A inh 33.
Screening CC(C(=O)OCC(=O)c1cccc([N+](=O)[O-])c1)N1C(=O)C2C3C=CC(C3)C2C1=O (centres undefined) returned DSG3 Ab inh inactive, GRK2 inh inactive, HDAC3 inhib inactive, VLA-4 inh inactive and LANA-H2A inh inactive.
Screening O=C(CSc1ccccc1)Nc1ccc(N2CCOCC2)cc1 returned DSG3 Ab inh inactive, GRK2 inh inactive, HDAC3 inhib inactive, VLA-4 inh inactive, PKD1 inh inactive and LANA-H2A inh inactive.
Screening COc1ccccc1NC(=O)c1cc2c(cc1Cl)N1CCCCCC1=NS2(=O)=O returned DSG3 Ab inh inactive, GRK2 inh inactive, HDAC3 inhib inactive, VLA-4 inh inactive and LANA-H2A inh inactive.
`COc1ccc(OC)c(Nc2cc(C)nc3nc(C)nn23)c1` gave DSG3 Ab inh 82, GRK2 inh inactive, HDAC3 inhib inactive, VLA-4 inh inactive, PKD1 inh inactive and LANA-H2A inh inactive.
For O=C(CC(Cc1ccccc1)C(=O)O)Nc1ccccc1 (centres undefined) the results were DSG3 Ab inh inconclusive, GRK2 inh inactive, HDAC3 inhib inactive, VLA-4 inh inactive and LANA-H2A inh inactive.
For CCCCN(C(=O)/C=C/c1ccccc1)C1CCS(=O)(=O)C1 (centres undefined) the results were DSG3 Ab inh 74, GRK2 inh inactive, HDAC3 inhib inactive, VLA-4 inh inactive and LANA-H2A inh inactive.
`COc1cc(Cl)c(C)cc1NC(=O)Cc1cccs1` gave DSG3 Ab inh inactive, GRK2 inh inactive, HDAC3 inhib inactive, VLA-4 inh inactive and LANA-H2A inh inactive.
For CCC(c1ccccc1)c1noc(CCN(CC)CC)n1 (centres undefined) the results were DSG3 Ab inh inactive.
Screening CCCn1nnnc1NCc1c(Cl)cccc1Cl returned DSG3 Ab inh inactive, GRK2 inh inactive, HDAC3 inhib inactive, VLA-4 inh inactive, PKD1 inh inactive and LANA-H2A inh inactive.
CC1(C)CC(=O)C=C(c2cc3ccccc3s2)C1 was read as DSG3 Ab inh 85, GRK2 inh inactive, HDAC3 inhib inactive, VLA-4 inh inactive and LANA-H2A inh inactive.
ClC(Cl)(c1nnnn1-c1ccccc1)c1nnnn1-c1ccccc1 was read as DSG3 Ab inh 77, GRK2 inh inactive, HDAC3 inhib inactive, VLA-4 inh inactive, PKD1 inh inactive and LANA-H2A inh inactive.
CC1=NN(C(=O)CSCc2ccccc2)C(O)(c2ccc(Cl)cc2)C1 (centres undefined) was read as DSG3 Ab inh inactive, GRK2 inh inactive, HDAC3 inhib inactive, VLA-4 inh inactive, PKD1 inh inactive and LANA-H2A inh inactive.
Screening Cc1ccc(S(=O)(=O)c2c(C)nn(C(C)(C)C)c2OC(=O)c2ccco2)cc1 returned GRK2 inh inactive, HDAC3 inhib inactive, VLA-4 inh inactive, PKD1 inh inactive and LANA-H2A inh 15.
Screening COc1ccc(C)cc1N/C(N)=N/c1nc(C)cc(C)n1 returned DSG3 Ab inh inactive, GRK2 inh inactive, HDAC3 inhib inactive, VLA-4 inh inactive, PKD1 inh inactive and LANA-H2A inh inactive.
`Cc1ncc(CO)c2c1Oc1nc(-c3ccccc3)nc(SCC(=O)N3CCOCC3)c1C2` gave GRK2 inh inactive, HDAC3 inhib inactive, VLA-4 inh inactive and LANA-H2A inh inactive.
For CCc1ccc(NC(=O)CNC(=O)c2nn(-c3ccc(OC)cc3)c(=O)c3ccccc23)cc1 the results were DSG3 Ab inh inactive, GRK2 inh inactive, HDAC3 inhib inactive, VLA-4 inh inactive and LANA-H2A inh inactive.
For Cc1cc(C)c2[nH]c(=O)c(CN(Cc3cccs3)C(=S)NCC3CCCO3)cc2c1 (centres undefined) the results were DSG3 Ab inh 85, GRK2 inh inactive, HDAC3 inhib inactive, VLA-4 inh inactive, PKD1 inh inactive and LANA-H2A inh inactive.
O=C(O)/C=C/C(=O)Nc1ccc(S(=O)(=O)Nc2nccs2)cc1 was read as GRK2 inh inactive, HDAC3 inhib inactive, VLA-4 inh inactive and LANA-H2A inh inactive.
For CCOC(=O)c1sc2nc(Cc3ccc(Cl)cc3)[nH]c(=S)c2c1C the results were DSG3 Ab inh inactive, GRK2 inh inactive, HDAC3 inhib inactive, VLA-4 inh inactive, PKD1 inh inactive and LANA-H2A inh inactive.
For C[C@]12CC[C@@H]3c4ccc(O)cc4CC[C@H]3[C@@H]1CCC2=O the results were DSG3 Ab inh inactive, GRK2 inh inactive, HDAC3 inhib inactive, VLA-4 inh inactive, PKD1 inh inactive and LANA-H2A inh 40!.

Screening results: PubChem, several laboratories
